Only some compounds are listed: those with a hit (about 17% of all), similar ones and a draw of the others.
HT1080-NT tox: kills 2HG-producing HT-1080-NT fibrosarcoma cells | HT-1080-NT fibrosarcoma viability, CellTiter-Glo ATP luminescence, 48 h | Potency, µM (highest dose often 46.1 µM), without a hit: at the highest dose activity, negative = less viability, most hits filed as cytotoxic | 360,000 compounds, 1.6% hits;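 also: NT is the 2HG producing partner of a matched IDH1 knockdown line; 0% = DMSO-treated cells and -100% = media-only wells without cells; nearly all actives have a fitted effect of over 55% in size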
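Toxicity toward the 2HG-producing NT line was scored as %Activity, normalised to DMSO and no-cell wells, from CellTiter-Glo luminescence after 48 hours' treatment.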
HT1080 IDH1KD tx: kills HT-1080 cells with IDH1 knockdown; AID 686971; 360,000 compounds, 2% hits; Potency, µM (highest dose often 46.1 µM), for the others: at the highest dose activity, negative = toxicity, most hits filed as cytotoxic; HT-1080 IDH1 knockdown viability, ATP luminescence, 48 h;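 also: 0% = DMSO wells and -100% = cell-free medium wells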
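After a 2 h attachment period, IDH1KD HT-1080 cells took pin-transferred compound for 48 h at 37 °C; ATP-based luminescence after 10 min room-temperature reagent incubation reported viability.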
DT40 TDP1 CPT: growth inhibition of DT40 Tdp1-/-;hTDP1 cells with camptothecin (screen for TDP1 inhibitors). chicken DT40 Tdp1-/-;hTDP1 cells + 20 nM CPT, ATP luminescence, 48 h. Potency, µM (top dose mostly 46.2 µM), for the others: at the top dose activity change, negative = growth inhibition, actives largely listed as inhibitors. 420,000 compounds, 12% hits. AID 686979; also: % is scaled to controls: 0 for no effect and ±100 for the full control effect; nearly all actives have a fitted effect of over 55% in size
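Chicken DT40 Tdp1-/- cells stably complemented with human TDP1 were seeded at 400 cells/well in medium containing 20 nM camptothecin, exposed to pin-transferred compounds, and grown at 37 °C for at least 48 hr. Viability was read as ATP luminescence.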
DT40 TDP1 no CPT: qHTS for Inhibitors of human tyrosyl-DNA phosphodiesterase 1 (TDP1): qHTS in cells in absence of CPT | DT40 Tdp1-/- hTDP1 cells, no CPT, ATP luminescence, 48 h | Potency, µM (series often up to 46.2 µM), without a hit: top-dose activity change, negative = growth inhibition, usual class: inhibitors | 420,000 compounds, 15% hits | AID 686978, 2013; also: % is scaled to controls: 0 for no effect and ±100 for the full control effect; nearly all actives have a fitted effect of over 55% in size
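Stably hTDP1-transfected Tdp1-null chicken DT40 cells were treated with library compounds minus camptothecin and grown for at least 48 hr at 37 °C, after which cellular ATP was quantified by luminescence.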
TGFb inhibitor: TGF-b pathway inhibition; Potency, µM (highest dose often 46.1 µM), for the others: top-dose activity, negative = inhibition, actives largely listed as inhibitors; HepG2 CAGA-GFP TGF-b/SMAD3 reporter, GFP fluorescence, 18 h; TGF-beta stimulated, 500 pg/mL final; 410,000 compounds, 1.2% hits; AID 588855; also: % is scaled to controls: 0 for no effect and ±100 for the full control effect; nearly all actives have a fitted effect of over 65% in size
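HEPG2 CAGA-GFP cells (1000/well, DMEM with 1% FBS) were pre-incubated 2 h at 37 degrees C, given compound by pin tool, then stimulated with TGF-beta at 500 pg/mL final for 18 h before per-cell GFP fluorescence imaging.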
HepG2 tox: HepG2 cytotoxicity, counter-screen for TGF-b inhibitors; HepG2 CAGA-GFP viability, ATP luminescence, 18 h; Potency, µM (doses to about 46.1 µM), inactives show at the highest dose activity change, negative = cytotoxicity, actives largely listed as cytotoxic; 410,000 compounds, 0.76% hits
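CellTiter-Glo luminescence gave cytotoxicity after 18 hours at 37 degrees C. The cells were HepG2 CAGA-GFP in 1% FBS DMEM, stimulated with 500 pg/mL TGF-beta after compound addition. %Activity was normalised to no-cell wells (complete cell-killing) and DMSO (no toxicity), and curves were fitted and classified.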
The depositor's hits bear a star; ? = inconclusive; . = not tested or not shown; [ ] = dose if it differs, or a comment. Calls follow the shape of the dose curve; as a rule, active = well fitted curve in the direction sought with a large enough effect; inconclusive = small, poorly fitted or top-dose-only effect, or another doubt; inactive = no such curve, though single readings can be large; an effect the other way counts as inactive or inconclusive. Potency is read from the fitted curve at half-maximal effect.

SMILES	HT1080-NT tox	HT1080 IDH1KD tx	DT40 TDP1 CPT	DT40 TDP1 no CPT	TGFb inhibitor	HepG2 tox
COc1ccc(-c2csc(NC(=O)C3COc4ccccc4O3)n2)cc1OC (stereo unspecified)	-15%	-7%	16µM*	13µM*	-13%	-29%
COCCCNS(=O)(=O)c1ccc(N2CCCCS2(=O)=O)cc1	.	.	?	?	-19%	0%
CC(=O)N1CCN(C(=O)COC(=O)COc2ccc(C#N)cc2)CC1	21%	22%	1%	-1%	-3%	0%
Cc1nc(N/N=C/c2cccc([N+](=O)[O-])c2)cc(N2CCCCC2)n1	-1%	10%	?	13µM*	-1%	6%
COCCN(Cc1ccccc1)C(=O)c1cccc(S(=O)(=O)N2CCN(Cc3ccccc3)CC2)c1	-16%	-20%	?	18µM*	-19%	-19%
Cc1ccc(NC(=O)CN2CCC(NC(=O)C3CCCCC3)CC2)c(Br)c1	-3%	9%	?	21µM*	-5%	-16%
Cn1c(Oc2ccc3c(c2)OCO3)nc2c1c(=O)n(Cc1ccccc1)c(=O)n2C	12%	10%	?	?	11%	-2%
CCOC(=O)CN1C(C(=O)c2ccccc2)=C(OC(=O)c2ccccc2)c2ccccc2S1(=O)=O	.	.	21µM*	26µM*	?	-42%
Oc1ccccc1-c1cc(-c2cccc(F)c2)n[nH]1	-1%	-2%	-19%	-13%	-23%	-57%
COC(=O)c1scc(-c2ccc(C)cc2)c1S(=O)(=O)Nc1cc(C)c(Cl)cc1OC	.	.	4.6µM*	23µM*	-29%	-47%
Cc1ccc(CNS(=O)(=O)c2ccc3[nH]c4c(c3c2)CCCC4)cc1	.	.	0%	-24%	?	-18%
CC(=O)c1ccc(NC(=O)CCc2c(C)nc3c(c(C)nn3-c3ccc(C)cc3)c2C)cc1	.	.	?	7.3µM*	.	-10%
COc1ccccc1C(=O)NC(=O)COC(=O)CNC(=O)c1ccc(Cl)c([N+](=O)[O-])c1	14%	8%	2%	-1%	7%	12%
COc1cc(OC)cc(C(=O)OC/C(O)=C(\C#N)c2nc3ccccc3[nH]2)c1	-28%	-28%	?	?	-7%	-23%
CC[C@H](C)[C@H](NC(=O)c1ccc(Cl)cc1)C(=O)OCC(=O)c1c(N)n(C)c(=O)n(C)c1=O	-13%	-16%	?	?	-8%	-3%
CC(C)Oc1ccc2c(c1)OC(c1ccccc1)(C(F)(F)F)NC2=O (stereo unspecified)	4%	-1%	?	26µM*	10%	28%
CC(C)C[C@@H](CO)NS(=O)(=O)c1c(F)cccc1F	0%	1%	-1%	-6%	4%	-21%
COc1ccc(Cn2ccnc2SCC(=O)Nc2ccc(F)cc2F)cc1	-1%	-3%	?	23µM*	-6%	-16%
Cc1ccc(O)c(N=CC2=C(O)c3ccccc3C2=O)c1	?	?	?	23µM*	-4%	-79%
CCN(CC)CCC(=O)c1ccc(F)cc1	-2%	4%	2.9µM*	2.3µM*	10%	0%
COc1ccc(Cl)cc1NC(=O)CSC1=Nc2ccccc2C2=NC(CC(=O)NCc3cccs3)C(=O)N12 (stereo unspecified)	.	.	?	23µM*	-24%	-38%
CNS(=O)(=O)c1cc(-c2nnc(Nc3cc(C)ccc3C)c3ccccc23)ccc1C	.	.	21µM*	21µM*	?	-25%
CN(C)S(=O)(=O)c1cccc(C(=O)N(Cc2ccc(F)cc2)Cc2ccco2)c1	-11%	-9%	?	?	-4%	-18%
c1ccc2c(c1)-c1nc3ccccc3cc1C2N1CCCCC1 (stereo unspecified)	0%	2%	16µM*	16µM*	3%	7%
Cc1cc(=O)n(C)c(=O)n1CCCCCCOc1cccc([N+](=O)[O-])c1	13%	1%	26µM*	16µM*	-9%	-5%
SMILES	HT1080-NT tox	HT1080 IDH1KD tx	DT40 TDP1 CPT	DT40 TDP1 no CPT	TGFb inhibitor	HepG2 tox
COC(=O)C(C)N(C(=O)c1cccc(Cl)c1)c1c(C)cccc1C (stereo unspecified)	0%	9%	?	?	6%	-25%
CN(C)CCNC(=O)c1cc2c(s1)-c1ccc(Cl)cc1SC2	?	?	2.6µM*	8.2µM*	11µM*	11µM*
COc1cc(=O)n2c(c1C(=O)N(C)Cc1nonc1C)CCN(Cc1ccsc1)CC2	.	.	7%[9.04 µM]	-9%	.	.
COc1ccc(NC(=O)CN(Cc2ccccc2)S(=O)(=O)c2ccc(C)cc2)cc1Cl	.	.	18µM*	?	?	-10%
COCCNc1nc(Oc2ccc(Cl)c(Cl)c2)c2sccc2n1	1%	3%	?	-28%	-5%	6%
CCCCn1c(N)c(N(CCC(C)C)C(=O)C2CC(=O)N(c3ccccc3OCC)C2)c(=O)[nH]c1=O (stereo unspecified)	7%	-10%	-15%	-8%	17%	5%
COc1ccccc1C(=O)N1CCN(c2cccc(C(F)(F)F)c2)CC1	15µM*	9.2µM*	10µM*	12µM*	-21%	-8%
CCN1C(=O)c2ccccc2Sc2ccc(NC(=O)Nc3ccccc3OC)cc21	.	.	?	?	?	-14%
CSc1nc2sc3c(c2c(=O)n1-c1ccc(F)c(Cl)c1)CCN(C(C)=O)C3	.	.	-10%	3%	5%	-1%
CCN(CC)c1ccc(C=Nc2ccc(OC)c(S(=O)(=O)N3CCOCC3)c2)c(O)c1	2%	7%	-8%	-5%	26%	15%
CCOc1ccc(N(CC(=O)Nc2ccc(OC)cc2OC)S(=O)(=O)c2c(C)[nH]c(=O)[nH]c2=O)cc1	3%	1%	-1%	26%	-2%	-6%
COc1cc2sc3ccc(C#Cc4ccc(N)cc4)cc3c(=O)c2cc1OC	-29%	?	-23%	?	?	-31%

Source: PubChem (National Center for Advancing Translational Sciences (NCATS))
